The values below come from PubChem BioAssay (NCATS).

Test [1] can be described thus: Quantitative High-Throughput drug screen in 47 multiple myeloma cell lines against the NCATS MIPE library collection: KMS26_JCRB cell viability assay (AID 1918975). Note: nearly all actives have a fitted effect of over 45% in size. Note: potency is the fitted concentration of half-maximal effect. An outline of the steps:
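We plated 500 myeloma cells per well, pinned in MIPE 4.0 compounds, and incubated for 48 hours at 37C. ATP was then quantified with CellTiter-Glo, with DMSO and media-only wells defining 100% and 0%.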

Test [2] is described as follows: Quantitative High-Throughput drug screen in 47 multiple myeloma cell lines against the NCATS MIPE library collection: MOLP8_DSMZ cell viability assay (AID 1918977). Note: nearly all actives have a fitted effect of over 45% in size. Note: potency is the fitted concentration of half-maximal effect. A digest of the protocol:
(§1)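 Inhibition of viability over 48 h was scored by ATP content (CellTiter-Glo) in 500-cell wells. Zero and full viability were defined by media-only and DMSO-only wells.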

Test [3] in a line: Quantitative High-Throughput drug screen in 47 multiple myeloma cell lines against the NCATS MIPE library collection: MM1R_ATCC cell viability assay (AID 1918981). Note: nearly all actives have a fitted effect of over 35% in size. Note: potency is the fitted concentration of half-maximal effect. An outline of the steps: as §1
A short description of test [4]: Quantitative High-Throughput drug screen in 47 multiple myeloma cell lines against the NCATS MIPE library collection: LP1_DSMZ cell viability assay (AID 1918982). Note: nearly all actives have a fitted effect of over 35% in size. A digest of the protocol:
as §1

The nature of test [5]: Quantitative High-Throughput drug screen in 47 multiple myeloma cell lines against the NCATS MIPE library collection: KMS28PE_JCRB cell viability assay (AID 1918983). Note: nearly all actives have a fitted effect of over 35% in size. Note: potency is the fitted concentration of half-maximal effect. A digest of the protocol:
as §1

A short description of test [6]: Quantitative High-Throughput drug screen in 47 multiple myeloma cell lines against the NCATS MIPE library collection: L363_DSMZ cell viability assay (AID 1918984). Note: nearly all actives have a fitted effect of over 40% in size. Note: potency is the fitted concentration of half-maximal effect. A digest of the protocol:
as §1

A short description of test [7]: Quantitative High-Throughput drug screen in 47 multiple myeloma cell lines against the NCATS MIPE library collection: OCIMY7_PLB cell viability assay (AID 1918987). Note: nearly all actives have a fitted effect of over 65% in size. Note: potency is the fitted concentration of half-maximal effect. An outline of the steps:
as §1

The nature of test [8]: Quantitative High-Throughput drug screen in 47 multiple myeloma cell lines against the NCATS MIPE library collection: OCIMY5_PLB cell viability assay (AID 1918988). Note: nearly all actives have a fitted effect of over 65% in size. Note: potency is the fitted concentration of half-maximal effect. A digest of the protocol: as §1
Test [9] in a line: Quantitative High-Throughput drug screen in 47 multiple myeloma cell lines against the NCATS MIPE library collection: U266_ATCC cell viability assay (AID 1919864). Note: nearly all actives have a fitted effect of over 35% in size. Note: potency is the fitted concentration of half-maximal effect. An outline of the steps: as §1
Test [10] in a line: Quantitative High-Throughput drug screen in 47 multiple myeloma cell lines against the NCATS MIPE library collection: VP6_DJ cell viability assay (AID 1919867). Note: nearly all actives have a fitted effect of over 40% in size. Note: potency is the fitted concentration of half-maximal effect. An outline of the steps:
as §1

Test [11] in a line: Quantitative High-Throughput drug screen in 47 multiple myeloma cell lines against the NCATS MIPE library collection: OCIMY1_PLB cell viability assay (AID 1918979). Note: nearly all actives have a fitted effect of over 35% in size. Note: potency is the fitted concentration of half-maximal effect. An outline of the steps: as §1
Test [12] is described as follows: Quantitative High-Throughput drug screen in 47 multiple myeloma cell lines against the NCATS MIPE library collection: XG1_PLB cell viability assay (AID 1919866). Note: nearly all actives have a fitted effect of over 35% in size. Note: potency is the fitted concentration of half-maximal effect. A digest of the protocol: as §1
Test [13] in a line: Quantitative High-Throughput drug screen in 47 multiple myeloma cell lines against the NCATS MIPE library collection: MMM1_PLB cell viability assay (AID 1918976). A digest of the protocol:
as §1

Test [14] in a line: Quantitative High-Throughput drug screen in 47 multiple myeloma cell lines against the NCATS MIPE library collection: NCIH929_DSMZ cell viability assay (AID 1918978). Note: nearly all actives have a fitted effect of over 35% in size. Note: potency is the fitted concentration of half-maximal effect. An outline of the steps:
as §1

Test [15] can be described thus: Quantitative High-Throughput drug screen in 47 multiple myeloma cell lines against the NCATS MIPE library collection: MM1S_ATCC cell viability assay (AID 1918980). Note: nearly all actives have a fitted effect of over 45% in size. Note: potency is the fitted concentration of half-maximal effect. An outline of the steps: as §1
The nature of test [16]: Quantitative High-Throughput drug screen in 47 multiple myeloma cell lines against the NCATS MIPE library collection: OPM1_PLB cell viability assay (AID 1918989). Note: nearly all actives have a fitted effect of over 40% in size. Note: potency is the fitted concentration of half-maximal effect. A digest of the protocol:
as §1

Test [17] can be described thus: Quantitative High-Throughput drug screen in 47 multiple myeloma cell lines against the NCATS MIPE library collection: SKMM1_PLB cell viability assay (AID 1919863). Note: nearly all actives have a fitted effect of over 35% in size. Note: potency is the fitted concentration of half-maximal effect. The settings on record: SKMM1 myeloma viability, CellTiter-Glo ATP, 48 h; viability: stronger effect = lower value. An outline of the steps:
as §1

The nature of test [18]: Quantitative High-Throughput drug screen in 47 multiple myeloma cell lines against the NCATS MIPE library collection: XG6_PLB cell viability assay (AID 1919865). Note: nearly all actives have a fitted effect of over 40% in size. Note: potency is the fitted concentration of half-maximal effect. An outline of the steps: as §1
Test [19] is described as follows: Quantitative High-Throughput drug screen in 47 multiple myeloma cell lines against the NCATS MIPE library collection: UTMC2_PLB cell viability assay (AID 1919868). Note: potency is the fitted concentration of half-maximal effect; nearly all actives have a fitted effect of over 55% in size. The settings on record: CellTiter-Glo ATP luminescence, 48 h; viability (% of DMSO control): at 45.8 µM (top of the series). A digest of the protocol: as §1
Background: Cellular ATP, detected with luciferase, serves as a proxy for viable cell number.

The nature of test [20]: Quantitative High-Throughput drug screen in 47 multiple myeloma cell lines against the NCATS MIPE library collection: KMS34_JCRB cell viability assay (AID 1918985). Note: nearly all actives have a fitted effect of over 40% in size. A digest of the protocol:
as §1

Molecules are shown by their SMILES. Results filed as inconclusive are left out. Unmarked numbers belong to inactive results. Calls of active or inactive are those of the source. Calls come from the whole dose curve; as a rule, active = well fitted curve in the direction sought with a large enough effect; inconclusive = small, poorly fitted or top-dose-only effect, or another doubt; inactive = no such curve, though single readings can be large; an effect the other way counts as inactive or inconclusive.

In the case of `NS(=O)(=O)c1cc2c(cc1Cl)NC=NS2(=O)=O`, the Potency entry in test [1], in test [2], in [3], in test [4], in test [5] and in [6] was “inactive” each time. Besides, the Potency result in [7], in test [8], in test [9] and in test [10] was “inactive” in each case.

As to `Cn1c(=O)c(F)c(Nc2ccc(I)cc2F)c2c(=O)n(C[C@@H](O)CO)cnc21`, the Potency result in [1], in [2], in test [11], in [3], in test [5] and in [12] was “inactive” throughout. Further, the Potency in test [9] is 9.35 µM (active).

Consider `CS(=O)(=O)c1cccc(CNc2nc(Nc3ccc4c(c3)CCC(=O)N4)ncc2C(F)(F)F)c1`, for which the Potency in [1] is 18.7 µM (active); in test [13] it was 23.5 µM (active); in test [14], 10.5 µM (active); in test [11], 16.6 µM (active); in test [15], 18.7 µM (active); in [3], 20.9 µM (active). Besides, the Potency in test [5] is 23.5 µM (active); in test [6], 6.62 µM (active); in test [7], 14.8 µM (active); in [8], 18.7 µM (active); in test [16], 18.7 µM (active); in test [17], 20.9 µM (active). Besides, the Potency is 18.7 µM (active) in test [9]; 8.33 µM (active) in test [18]; 11.8 µM (active) in [12]; 5.26 µM (active) in test [10]; 11.8 µM (active) in [19].

Take `COc1ccc(-c2oc3cc(OC)ccc3c2C(=O)c2ccc(C#N)cc2)cc1`: the Potency result in test [1], in test [2], in test [11], in test [3], in test [5] and in test [8] was “inactive” throughout. Further, in test [16], the Potency result is “inactive”. Also, the Potency is 10.5 µM (active) in test [15]; 3.32 µM (active) in test [6]; 14.8 µM (active) in [7]; 16.6 µM (active) in test [9]; 3.32 µM (active) in test [18]; 8.33 µM (active) in [12].

Consider `O=C(Nc1nc2ccccc2n1CCN1CCOCC1)c1cccc([N+](=O)[O-])c1`, for which the Potency in test [1] was 29.6 µM (active); in test [13], 13.2 µM (active); in test [15] it was 9.35 µM (active); in test [3] it was 18.7 µM (active); in test [7] it was 1.87 µM (active); in [8], 5.9 µM (active). For the same molecule, the values for the Potency in test [9], in test [18] and in test [12] were 14.8 µM (active), 1.32 µM (active) and 4.18 µM (active), respectively.

Turning to `CS(=O)(=O)c1ccc(C(=O)Nc2ccc(Cl)c(-c3ccccn3)c2)c(Cl)c1`, the Potency result in [1], in test [2], in test [3], in [4], in test [5] and in test [6] was “inactive” throughout. Moreover, the Potency result in test [20] is “inactive”. Further, the Potency in test [14] is 2.96 µM (active); in [7], 14.8 µM (active); in test [16], 18.7 µM (active); in test [12], 1.66 µM (active). Moreover, the viability (as a rule, a read-out of living cells in per cent, often relative to untreated cells) in test [17] was 129%.

`c1ccc(-c2nn3c(c2-c2ccnc4cc(OCCN5CCOCC5)ccc24)CCC3)nc1`: the Potency entry in [1], in [16] and in test [18] was “inactive” each time. The values for the Potency in [13], in [5] and in test [10] were 26.4 µM (active), 23.5 µM (active) and 1.87 µM (active), respectively.

Take `COc1ccc2c3n(c(=NC(=O)c4cccnc4)nc2c1OC)CCN3`: the Potency in [1] was 11.8 µM (active); in test [13], 4.69 µM (active); in test [2], 2.64 µM (active); in [14] it was 1.87 µM (active); in test [15], 2.64 µM (active); in test [3], 5.9 µM (active). The Potency is 5.9 µM (active) in test [5]; 0.0743 µM (active) in test [7]; 3.72 µM (active) in [8]; 16.6 µM (active) in test [16]; 0.148 µM (active) in [17]; 0.59 µM (active) in test [18]. Further, the Potency is 1.48 µM (active) in test [12], 1.48 µM (active) in test [10] and 3.32 µM (active) in test [19].

Regarding `CC(c1cc2ccccc2s1)N(O)C(N)=O` (centres undefined), the Potency entry in [1], in [2], in test [14], in [11], in test [15] and in test [3] was “inactive” throughout. In addition, the Potency result in [4], in test [5], in test [16], in test [9], in test [18] and in [12] was “inactive” each time. In addition, the viability in test [17] is 118%. In addition, the Potency in test [10] was 3.32 µM (active).

Consider `COc1cccc2cc(-c3nc(C4CCC(C(=O)O)CC4)n4ncnc(N)c34)[nH]c12` (centres undefined), for which the Potency in [1] was 0.662 µM (active); in test [13], 0.662 µM (active); in test [2], 0.418 µM (active); in test [14], 0.187 µM (active); in [11], 1.05 µM (active); in [15], 0.469 µM (active). The Potency in test [3] is 0.469 µM (active); in [5], 0.469 µM (active); in test [7], 4.18 µM (active); in [8], 1.32 µM (active); in test [16], 2.35 µM (active); in test [17] it was 1.87 µM (active). In addition, the Potency was 0.296 µM (active) in [9]; 0.418 µM (active) in test [18]; 0.148 µM (active) in [12]; 0.833 µM (active) in test [10]; 0.235 µM (active) in test [19].

For `CC(=O)Oc1ccccc1C(=O)O`, the Potency in test [1] was 11.8 µM (active); in [14] it was 4.18 µM (active); in [15] it was 5.26 µM (active); in test [3], 18.7 µM (active); in test [7] it was 5.26 µM (active); in test [8], 5.26 µM (active). For the same molecule, the Potency in test [9] was 7.43 µM (active); in test [18], 4.69 µM (active); in test [12], 5.26 µM (active). The Potency result in test [2], in test [11], in test [5], in test [6], in test [20] and in test [16] was “inactive” each time. Further, the viability in test [17] was 129%.

Take `CCN(CC)CCCC(C)Nc1ccnc2cc(Cl)ccc12` (centres undefined): the Potency result in test [1], in test [2], in test [14], in test [11], in test [3] and in test [4] was “inactive” each time. For the same molecule, the Potency entry in test [5] and in test [20] was “inactive” each time. The Potency was 0.935 µM (active) in test [6], 10.5 µM (active) in test [18], 10.5 µM (active) in [12] and 11.8 µM (active) in test [10]. The viability in test [17] was 95.1%.

On to `COc1ccc(C2=N[C@H](c3ccc(Cl)cc3)[C@H](c3ccc(Cl)cc3)N2C(=O)N2CCNC(=O)C2)c(OC(C)C)c1`, for which the Potency in test [1] is 16.6 µM (active); in test [13], 4.69 µM (active); in test [2], 8.33 µM (active); in test [14] it was 5.26 µM (active); in test [15], 2.09 µM (active); in test [3], 2.35 µM (active). The Potency was 0.059 µM (active) in [6]; 8.33 µM (active) in test [7]; 18.7 µM (active) in test [8]; 5.9 µM (active) in test [17]; 20.9 µM (active) in test [9]; 2.64 µM (active) in test [18]. Besides, the Potency result in [11], in test [4] and in test [5] was “inactive” in each case.
